# Active and inactive are the calls of the source.
# Assays:
# [1] = small molecules captured by biotinylated probe aFSTL3 – biochemical, small-molecule microarray, fluorescence 635/667, stem cell growth factor project, primary screen (AID 1064); details: higher = more signal;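 note: measures binding of the biotinylated anti-FSTL3 antibody to printed compounds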
# [2] = binders from COS7 lysate, DM2A8 probe, primary screen, torsin A project, cell lysate, small-molecule microarray, fluorescence 635/667 (AID 1065); details: higher = more signal, COS7 lysate expressing mutant human TOR1A
# [3] = small molecules captured by biotinylated probe aFGF2 – biochemical, small-molecule microarray, fluorescence 635/667, stem cell growth factor project, primary screen (AID 1067); details: higher = more signal;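 note: measures binding of biotinylated aFGF2 protein to printed compounds on slides; z-score merges feature fluorescence and signal-to-noise across triplicate slides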
# [4] = small molecules captured by biotinylated probe aFGF10 – biochemical, small-molecule microarray, fluorescence 635/667, stem cell growth factor project, primary screen (AID 1071); details: higher = more signal;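 note: score merges 667 nm spot intensity and signal to noise from triplicate slides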
# [5] = target: Neurogenic locus notch homolog protein 2 (Homo sapiens) (UniProt Q04721); experiment: small molecules binding Notch2 protein – biochemical, small-molecule microarray, 635 nm fluorescence, stem cell growth factors, primary screen (AID 1073); details: higher = more signal
# [6] = target: Pro-neuregulin-1, membrane-bound isoform (Homo sapiens) (UniProt Q02297); experiment: small molecules binding neuregulin-1 protein – biochemical, small-molecule microarray, fluorescence 635/667, psychiatric disease protein project, primary screen (AID 1075); details: NRG1 binding, 635 nm fluorescence, higher = more signal;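 note: score combines 667 nm spot fluorescence with signal to noise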
# [7] = system: Neuregulin-1 EGF-like domain; experiment: small molecules binding NRG1 EGF domain – biochemical, small-molecule microarray, 635 nm fluorescence, primary screen (AID 1081); details: higher = more signal;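 note: binding of the protein to compounds printed on small-molecule microarray slides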
# [8] = FRG1 expression reporter modulators in myotubes – cell-based, C2C12 myotubes, firefly/Renilla luciferase, luminescence, FRG1 inhibition for FSHD, primary screen (AID 1084); details: FRG1 promoter luciferase, higher = more signal, called active from +8 up or from −8 down
# [9] = small molecules captured by biotinylated probe aFST – biochemical, small-molecule microarray, fluorescence 635/667, stem cell growth factor project, primary screen (AID 1086); details: higher = more signal;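 note: score merges 667 nm fluorescence with signal-to-noise of each printed compound spot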
# [10] = binders of probe aHhip on microarray, primary screen, stem cell growth factor project, biochemical, small-molecule microarray, fluorescence 635/667 (AID 1087); details: higher = more signal;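 note: score merges spot fluorescence at 667nm with spot signal to noise ratio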
# [11] = system: PRMT1 (protein arginine N-methyltransferase 1); experiment: small molecules binding arginine methyltransferase PRMT1 – biochemical, small-molecule microarray, 635 nm fluorescence, primary screen (AID 1088); details: higher = more signal;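 note: binding of Prmt1 protein to compounds spotted on small-molecule microarray slides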
# [12] = growth effects on S. cerevisiae YJM789 – YJM789 clinical isolate, OD600, 24 h, basal, primary screen (AID 1089); details: higher = more signal, called active from +8 up or from −8 down;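 note: growth of clinical yeast isolate S. cerevisiae YJM 789 seeded 1000 cells per well; test concentration not given here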
# [13] = S. pombe growth modifiers, basal conditions – strain 972, OD600, 24 h, no modulator, primary screen (AID 1090);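 note: basal condition with compound alone and no growth modifier present; test concentration not given here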; details: S. pombe 972 growth, higher = more signal, called active from +8 up or from −8 down
# [14] = budding yeast growth modifiers under rapamycin – strain BY4716, OD600, 96 h, primary screen (AID 1091); note: test concentration not given here; details: S. cerevisiae BY4716 + rapamycin, higher = more signal, called active from +8 up or from −8 down
# [15] = target: Torsin-1A-interacting protein 2 (Homo sapiens) (UniProt Q8NFQ8); experiment: small molecules binding lysate-expressed LULL1 – cell lysate, human LULL1 lysate, 635/667 nm fluorescence, primary screen (AID 1092); details: small-molecule microarray, hLULL1 lysate binding, 635 nm fluorescence; higher = more signal;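 note: probe is lysate of COS7 cells overexpressing human LULL1; score merges per-feature 667 nm fluorescence with signal-to-noise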
# [16] = optical density change of DRC41 E. coli – strain DRC41, OD650, 24 h, E. coli filamentation project, primary screen (AID 1093);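 note: MC1000 strain lacking acrAB efflux and sulA so SOS filamentation is blocked; test concentration not given here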; details: E. coli DRC41 growth, higher = more signal, called active from +8 up or from −8 down
# [17] = probe aLefty2 binding to arrayed compounds – biochemical, biotinylated probe, 635/667 nm fluorescence, primary screen (AID 1094); details: small-molecule microarray, higher = more signal;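 note: score merges spot fluorescence near 667 nm with spot signal-to-noise ratio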
# [18] = system: Noggin (protein binding on small-molecule microarray); experiment: small molecules binding Noggin protein – biochemical, 635/667 nm fluorescence, primary screen (AID 1095); details: 635 nm fluorescence, higher = more signal;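 note: score merges 667 nm feature fluorescence with signal to noise over triplicate slides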
# [19] = target: Neurogenic locus notch homolog protein 3 (Homo sapiens) (UniProt Q9UM47); experiment: small molecules binding NOTCH3 protein – biochemical, 635/667 nm fluorescence, primary screen (AID 1096); details: small-molecule microarray, 635 nm fluorescence, higher = more signal
# [20] = probe aEGFR binding to arrayed compounds – biochemical, biotinylated probe, 635/667 nm fluorescence, primary screen (AID 1097); details: small-molecule microarray, higher = more signal;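 note: probe is a biotinylated anti-EGFR antibody binding compounds printed on slides; score combines fluorescence near 667 nm and signal to noise of each spot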
# Sequence of Pro-neuregulin-1, membrane-bound isoform (Homo sapiens) (Q02297 whole entry, looked up, the tested form may be a part, canonical isoform): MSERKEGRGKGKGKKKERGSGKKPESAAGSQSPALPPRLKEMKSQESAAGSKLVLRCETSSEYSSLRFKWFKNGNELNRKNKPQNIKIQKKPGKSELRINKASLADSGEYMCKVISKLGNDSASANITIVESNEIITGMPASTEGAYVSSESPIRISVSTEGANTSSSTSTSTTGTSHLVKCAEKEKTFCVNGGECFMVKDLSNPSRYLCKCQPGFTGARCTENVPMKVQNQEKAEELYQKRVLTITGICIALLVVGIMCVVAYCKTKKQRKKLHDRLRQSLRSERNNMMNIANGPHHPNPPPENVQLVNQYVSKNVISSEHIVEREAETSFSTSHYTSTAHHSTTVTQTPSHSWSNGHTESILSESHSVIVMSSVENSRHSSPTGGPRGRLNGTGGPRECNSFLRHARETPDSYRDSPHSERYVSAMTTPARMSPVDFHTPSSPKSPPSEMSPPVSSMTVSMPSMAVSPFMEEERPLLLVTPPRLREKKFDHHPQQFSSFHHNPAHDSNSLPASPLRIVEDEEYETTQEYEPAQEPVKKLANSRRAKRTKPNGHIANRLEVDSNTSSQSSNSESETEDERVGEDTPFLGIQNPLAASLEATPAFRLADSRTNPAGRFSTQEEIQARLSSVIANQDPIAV
# Sequence of Torsin-1A-interacting protein 2 (Homo sapiens) (Q8NFQ8 whole entry, looked up): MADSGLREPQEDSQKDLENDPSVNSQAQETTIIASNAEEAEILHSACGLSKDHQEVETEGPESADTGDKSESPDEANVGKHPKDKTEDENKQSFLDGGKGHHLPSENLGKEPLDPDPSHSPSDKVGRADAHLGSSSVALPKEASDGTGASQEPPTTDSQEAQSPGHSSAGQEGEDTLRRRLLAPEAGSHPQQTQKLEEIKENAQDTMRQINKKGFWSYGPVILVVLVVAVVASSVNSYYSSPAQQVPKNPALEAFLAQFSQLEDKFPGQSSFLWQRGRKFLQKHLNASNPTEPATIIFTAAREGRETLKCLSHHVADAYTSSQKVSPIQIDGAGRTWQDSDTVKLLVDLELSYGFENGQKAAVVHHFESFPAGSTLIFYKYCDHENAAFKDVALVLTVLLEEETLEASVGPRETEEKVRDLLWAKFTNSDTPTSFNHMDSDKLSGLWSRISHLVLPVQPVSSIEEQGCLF
# Sequence of Neurogenic locus notch homolog protein 2 (Homo sapiens) (Q04721 whole entry, looked up, canonical isoform): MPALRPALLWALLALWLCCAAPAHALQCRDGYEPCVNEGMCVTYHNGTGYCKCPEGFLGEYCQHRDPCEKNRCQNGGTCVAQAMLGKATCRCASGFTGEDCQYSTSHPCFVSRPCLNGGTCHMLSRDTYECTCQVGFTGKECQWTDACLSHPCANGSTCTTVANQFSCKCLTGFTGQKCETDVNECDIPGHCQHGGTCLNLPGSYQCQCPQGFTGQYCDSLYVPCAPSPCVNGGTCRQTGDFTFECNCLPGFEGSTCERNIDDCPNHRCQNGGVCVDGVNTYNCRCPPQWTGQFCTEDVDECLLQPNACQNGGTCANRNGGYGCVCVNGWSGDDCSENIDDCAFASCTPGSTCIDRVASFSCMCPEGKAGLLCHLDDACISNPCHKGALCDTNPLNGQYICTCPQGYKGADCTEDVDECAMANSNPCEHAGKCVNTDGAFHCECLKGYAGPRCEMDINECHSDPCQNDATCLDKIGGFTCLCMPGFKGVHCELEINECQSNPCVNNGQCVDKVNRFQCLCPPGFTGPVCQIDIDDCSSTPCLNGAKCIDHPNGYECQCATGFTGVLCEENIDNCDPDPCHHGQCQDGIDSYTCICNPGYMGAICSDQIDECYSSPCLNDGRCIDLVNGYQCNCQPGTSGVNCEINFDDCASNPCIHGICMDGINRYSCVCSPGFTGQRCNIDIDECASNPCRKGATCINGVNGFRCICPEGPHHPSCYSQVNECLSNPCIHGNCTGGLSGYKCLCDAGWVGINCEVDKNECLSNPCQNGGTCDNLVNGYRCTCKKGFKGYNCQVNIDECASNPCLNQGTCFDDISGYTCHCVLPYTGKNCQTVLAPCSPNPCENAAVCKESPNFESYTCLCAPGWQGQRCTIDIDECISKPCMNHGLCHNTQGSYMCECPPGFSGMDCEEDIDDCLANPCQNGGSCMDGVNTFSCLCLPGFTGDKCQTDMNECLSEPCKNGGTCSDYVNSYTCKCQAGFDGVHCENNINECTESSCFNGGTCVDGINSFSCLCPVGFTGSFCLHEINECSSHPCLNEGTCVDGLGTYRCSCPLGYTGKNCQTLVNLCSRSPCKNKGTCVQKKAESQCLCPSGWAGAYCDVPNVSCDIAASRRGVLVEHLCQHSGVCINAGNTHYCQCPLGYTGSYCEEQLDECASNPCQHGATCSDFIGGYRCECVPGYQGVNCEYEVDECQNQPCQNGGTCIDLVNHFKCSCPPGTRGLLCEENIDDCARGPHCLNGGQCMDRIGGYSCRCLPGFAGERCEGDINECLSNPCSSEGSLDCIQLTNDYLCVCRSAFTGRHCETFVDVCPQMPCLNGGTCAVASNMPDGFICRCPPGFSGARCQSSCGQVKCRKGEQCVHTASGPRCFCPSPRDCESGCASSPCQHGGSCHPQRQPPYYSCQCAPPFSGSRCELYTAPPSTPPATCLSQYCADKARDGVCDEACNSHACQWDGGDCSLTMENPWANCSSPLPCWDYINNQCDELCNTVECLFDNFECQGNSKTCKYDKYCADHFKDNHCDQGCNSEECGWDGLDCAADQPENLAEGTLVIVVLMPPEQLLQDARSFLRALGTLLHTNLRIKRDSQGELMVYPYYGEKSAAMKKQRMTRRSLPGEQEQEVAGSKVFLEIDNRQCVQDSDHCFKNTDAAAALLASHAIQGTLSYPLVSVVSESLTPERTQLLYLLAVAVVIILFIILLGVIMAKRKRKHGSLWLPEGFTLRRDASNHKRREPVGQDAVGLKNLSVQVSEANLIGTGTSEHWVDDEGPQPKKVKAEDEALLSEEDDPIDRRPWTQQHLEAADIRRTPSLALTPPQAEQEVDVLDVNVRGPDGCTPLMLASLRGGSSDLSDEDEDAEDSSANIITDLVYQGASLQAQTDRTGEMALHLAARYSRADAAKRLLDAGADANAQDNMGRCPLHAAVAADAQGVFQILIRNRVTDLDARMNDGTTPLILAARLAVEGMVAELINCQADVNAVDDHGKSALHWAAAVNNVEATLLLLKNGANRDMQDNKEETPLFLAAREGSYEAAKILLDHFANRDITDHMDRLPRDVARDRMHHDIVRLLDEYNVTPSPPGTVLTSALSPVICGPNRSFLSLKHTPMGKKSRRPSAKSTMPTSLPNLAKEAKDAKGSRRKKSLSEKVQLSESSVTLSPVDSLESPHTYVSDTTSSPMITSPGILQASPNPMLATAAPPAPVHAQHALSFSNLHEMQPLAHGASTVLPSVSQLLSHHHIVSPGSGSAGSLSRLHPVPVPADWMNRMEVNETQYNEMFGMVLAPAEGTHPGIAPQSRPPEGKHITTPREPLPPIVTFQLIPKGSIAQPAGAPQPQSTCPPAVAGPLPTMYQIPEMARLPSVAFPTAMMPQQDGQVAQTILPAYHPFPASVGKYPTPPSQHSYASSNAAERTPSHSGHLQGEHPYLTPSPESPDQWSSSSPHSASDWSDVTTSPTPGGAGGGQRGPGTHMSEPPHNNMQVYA
Compound,composite z-score [1],composite z-score [2],composite z-score [3],composite z-score [4],composite z-score [5],composite z-score [6],composite z-score [7],z-score [8],composite z-score [9],composite z-score [10],composite z-score [11],z-score [12],z-score [13],z-score [14],composite z-score [15],z-score [16],composite z-score [17],composite z-score [18],composite z-score [19],composite z-score [20]
CCCCN1CC=CC23O[C@@H]4C=CCOC(=O)[C@@H]4[C@H]2C(=O)N(CCCCCO)[C@@H]3C1=O (stereo not given in full),0.219,-0.726,-0.187,-0.32,-0.661,0.967,1.34,-0.333 (inactive),-0.603,-0.21,-0.0902,-0.404 (inactive),-0.244 (inactive),-0.279 (inactive),3.04,1.34 (inactive),0.0695,-0.929,-0.445,-0.268
COc1cc(OC)c(C(O)C2C=CC3C(=O)NC(=O)C3N2Nc2ccc(Cl)cc2Cl)cc1Br (stereo not given),0.379,-0.0156,0.19,0.141,1.61,1.9,1.11,0.809 (inactive),1.58,-0.199,0.743,-18.8 (active),0.109 (inactive),-0.55 (inactive),3.34,-1.99 (inactive),0.277,-0.48,0.541,0.0009
CC(C)N1C(=O)c2ccccc2[C@](C)(C(=O)NCc2ccccc2)[C@@H]1c1ccc(CO)cc1,0.197,0.0699,-0.157,-0.158,-0.463,-1.06,0.744,-1.03 (inactive),-0.27,-0.0994,0.0055,-0.261 (inactive),-1.16 (inactive),-0.625 (inactive),1.91,-0.587 (inactive),0.0322,-0.969,-0.394,-0.244
CCCCCCC#C[Si](O[C@H](c1ccccc1)c1cn([C@H](CO)Cc2ccccc2)nn1)(C(C)C)C(C)C,-0.206,0.0423,-0.142,0.296,-0.39,-0.138,1,-0.334 (inactive),-0.682,-0.0324,1.55,-2.3 (inactive),-16.2 (active),-1.57 (inactive),1.7,1.16 (inactive),-0.198,0.0817,-0.0029,-0.115
CC[C@@H]1C=C(C(=O)O)[C@H](c2ccco2)N1S(=O)(=O)c1ccc(C)cc1,0.001,0.0518,-0.0141,-0.214,-0.974,0.179,0.504,0.0623 (inactive),0.545,-0.0391,0.475,0.316 (inactive),0.535 (inactive),-0.407 (inactive),0.0172,0.0597 (inactive),-0.0644,0.237,-0.14,-0.171
CC(=O)NCCCC[C@@H]1NC(=O)[C@@H]2C[C@H](C(=O)NCCCCN(C)C)[C@H](c3cccc(OCCO)c3)N2C1=O,0.123,0.537,-0.108,-0.107,-0.569,-0.283,1.12,3.26 (inactive),0.571,-0.236,0.558,-0.546 (inactive),0.595 (inactive),-0.789 (inactive),1.51,0.187 (inactive),-0.0124,-0.104,0.465,-0.127
CN1C(=O)C2C=CC(C(O)c3ccccc3)N(Nc3ccccc3)C2C1=O (stereo not given),0.527,-0.214,0.0444,-1.06,-0.0125,0.151,0.547,0.527 (inactive),0.261,-0.301,0.47,-0.124 (inactive),0.807 (inactive),0.646 (inactive),2.71,-1.79 (inactive),0.0105,-1.09,-0.557,-0.0828
CCCC[C@H]1OB(O)C[C@H]2C1=C(COc1ccccc1)C[C@H]1C(=O)N(C)C(=O)[C@H]12,-0.32,-0.353,-0.085,0.121,0.85,0.0746,0.462,-0.153 (inactive),1.2,-0.0754,-0.0361,-0.454 (inactive),-1.03 (inactive),-0.861 (inactive),0.265,-0.632 (inactive),0.0784,0.231,0.187,-0.0714
C=C(COC)/C(=C/C[C@H](OC(=O)c1ccncc1)c1ccc(OCCO)cc1)c1cnc2ccccc2c1,-0.219,0.833,0.0485,0.97,1.57,1.4,1.14,1.87 (inactive),1.14,0.12,1.53,-0.922 (inactive),-1.39 (inactive),0.0294 (inactive),3.13,-0.124 (inactive),-0.0094,1.39,1.05,0.0176
O=C1OCC=C[C@H]2OC34C=CCN(CCN5CCOCC5)C(=O)[C@H]3N(CCCO)C(=O)[C@@H]4[C@@H]12 (stereo not given in full),-0.206,-0.426,-0.139,-0.02,-0.146,-0.125,0.59,1.78 (inactive),-0.382,-0.0003,-0.102,0.0736 (inactive),-0.454 (inactive),0.238 (inactive),0.477,0.681 (inactive),-0.208,0.219,0.314,-0.128
